This is part of a sample that, as a whole, favours compounds with a hit. Of some 83,000 tested, about 20% had one in any assay.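 For each line, cells grew in 96-well plates with the test compound present at a single concentration for 48 hours.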 Values without a mark were called inactive. The source made the active and inactive calls. Rule for the calls: active = growth percent below 10; inactive = the rest.
Columns and labels:
Assay in all cases: NCI-60 one-dose screen, 48 h (100 = growth as untreated, 0 = no growth, -100 = all killed)
[1] = tested on: HCT-15 colon
[2] = tested on: HT29 colon
[3] = tested on: SNB-75 CNS
[4] = tested on: SNB-19 CNS
[5] = tested on: U251 CNS
[6] = tested on: PC-3 prostate
[7] = tested on: SK-MEL-5 melanoma
[8] = tested on: UACC-62 melanoma
[9] = tested on: LOX IMVI melanoma
[10] = tested on: SK-MEL-28 melanoma

## O=[N+]([O-])c1ccc(OCc2ccc(S(=O)(=O)F)c(Cl)c2)c(Cl)c1
[1]; 10 µM unless noted
  growth: 84.6%
[2]; 10 µM unless noted
  growth: 99.2%
[3]; 10 µM unless noted
  growth: 92.8%
[4]; 10 µM unless noted
  growth: 108%
[5]; 10 µM unless noted
  growth: 107%
[6]; 10 µM unless noted
  growth: 91.4%
[7]; 10 µM unless noted
  growth: 99.6%
[8]; 10 µM unless noted
  growth: 92.6%
[9]; 10 µM unless noted
  growth: 93%
[10]; 10 µM unless noted
  growth: 119%

## CCCCOCCOP(=O)(OCCOCCCC)OCCOCCCC
[1]; 10 µM unless noted
  growth: 101%
[2]; 10 µM unless noted
  growth: 104%
[3]; 10 µM unless noted
  growth: 103%
[4]; 10 µM unless noted
  growth: 98%
[5]; 10 µM unless noted
  growth: 106%
[6]; 10 µM unless noted
  growth: 103%
[7]; 10 µM unless noted
  growth: 99.1%
[8]; 10 µM unless noted
  growth: 93.7%
[9]; 10 µM unless noted
  growth: 91.7%
[10]; 10 µM unless noted
  growth: 117%

## CCN1C(=O)CC(=O)N(CC)C1=S
[1]; 10 µM unless noted
  growth: 96.4%
[2]; 10 µM unless noted
  growth: 92.1%
[3]; 10 µM unless noted
  growth: 72.4%
[4]; 10 µM unless noted
  growth: 101%
[5]; 10 µM unless noted
  growth: 105%
[6]; 10 µM unless noted
  growth: 100%
[7]; 10 µM unless noted
  growth: 96.8%
[8]; 10 µM unless noted
  growth: 95.5%
[9]; 10 µM unless noted
  growth: 100%
[10]; 10 µM unless noted
  growth: 105%

## CC(=O)OCC1OC([S-])C(OC(C)=O)C(OC(C)=O)C1OC(C)=O.[Au+].c1ccc(CN2[CH-]N(Cc3ccccc3)C(c3ccccc3)=C2c2ccccc2)cc1
[1]; 4.75 µM
  growth: -57.5% (active)
[1]; 10 µM
  growth: -79.8% (active)
[2]; 4.75 µM
  growth: 0.406% (active)
[2]; 10 µM
  growth: 16.4%
[3]; 4.75 µM
  growth: 26.1%
[3]; 10 µM
  growth: 3.87% (active)
[4]; 4.75 µM
  growth: -49.9% (active)
[4]; 10 µM
  growth: -80.3% (active)
[5]; 4.75 µM
  growth: -72.4% (active)
[5]; 10 µM
  growth: -84% (active)
[6]; 4.75 µM
  growth: 4.86% (active)
[6]; 10 µM
  growth: 9.73% (active)
[7]; 4.75 µM
  growth: -50.5% (active)
[7]; 10 µM
  growth: 16.8%
[8]; 4.75 µM
  growth: -18.6% (active)
[8]; 10 µM
  growth: 3.54% (active)
[9]; 4.75 µM
  growth: -82.1% (active)
[9]; 10 µM
  growth: -86.2% (active)
[10]; 4.75 µM
  growth: 10%
[10]; 10 µM
  growth: 20.2%

## O=C(CBr)OCCOC(=O)CBr
[1]; 10 µM unless noted
  growth: 72.4%
[2]; 10 µM unless noted
  growth: 92.5%
[3]; 10 µM unless noted
  growth: 91.2%
[4]; 10 µM unless noted
  growth: 104%
[5]; 10 µM unless noted
  growth: 87.4%
[6]; 10 µM unless noted
  growth: 84.1%
[7]; 10 µM unless noted
  growth: 99.3%
[8]; 10 µM unless noted
  growth: 81.4%
[9]; 10 µM unless noted
  growth: 37.1%
[10]; 10 µM unless noted
  growth: 79.5%

## N#CC(NC(=O)CCl)=C(Cl)Cl
[1]; 10 µM unless noted
  growth: -21.1% (active)
[2]; 10 µM unless noted
  growth: -49.2% (active)
[3]; 10 µM unless noted
  growth: 66.6%
[4]; 10 µM unless noted
  growth: 60.3%
[5]; 10 µM unless noted
  growth: 9.19% (active)
[6]; 10 µM unless noted
  growth: 37.7%
[7]; 10 µM unless noted
  growth: 25.4%
[8]; 10 µM unless noted
  growth: -5.68% (active)
[9]; 10 µM unless noted
  growth: -56.4% (active)
[10]; 10 µM unless noted
  growth: -39.9% (active)

## O=C(O)CNCP(=O)(O)O
[1]; 10 µM unless noted
  growth: 123%
[2]; 10 µM unless noted
  growth: 98.6%
[3]; 10 µM unless noted
  growth: 96.5%
[4]; 10 µM unless noted
  growth: 123%
[5]; 10 µM unless noted
  growth: 98.3%
[6]; 10 µM unless noted
  growth: 106%
[7]; 10 µM unless noted
  growth: 111%
[8]; 10 µM unless noted
  growth: 105%
[9]; 10 µM unless noted
  growth: 95.7%
[10]; 10 µM unless noted
  growth: 120%

## Cc1c(C)c(N)c(C)c(C)c1N
[1]; 10 µM unless noted
  growth: 34.8%
[2]; 10 µM unless noted
  growth: 25.7%
[3]; 10 µM unless noted
  growth: 110%
[4]; 10 µM unless noted
  growth: 82.1%
[5]; 10 µM unless noted
  growth: 78.1%
[6]; 10 µM unless noted
  growth: 73.6%
[7]; 10 µM unless noted
  growth: 93%
[8]; 10 µM unless noted
  growth: 66.3%
[9]; 10 µM unless noted
  growth: 51.9%
[10]; 10 µM unless noted
  growth: 106%

## CCOP(=O)(NC)OCC
[1]; 10 µM unless noted
  growth: 112%
[2]; 10 µM unless noted
  growth: 109%
[3]; 10 µM unless noted
  growth: 103%
[4]; 10 µM unless noted
  growth: 102%
[5]; 10 µM unless noted
  growth: 107%
[6]; 10 µM unless noted
  growth: 85.4%
[7]; 10 µM unless noted
  growth: 100%
[8]; 10 µM unless noted
  growth: 108%
[9]; 10 µM unless noted
  growth: 102%
[10]; 10 µM unless noted
  growth: 104%

## CC[C@H](C)[C@H](NC(=O)CN(C)C)C(=O)N(C)[C@H](C[C@@H](OC(C)=O)c1nc(C(=O)NC23C4C5C2C2C3C4C52C(=O)OC)cs1)C(C)C (stereo not given in full)
[1]; 10 µM unless noted
  growth: 14.7%
[2]; 10 µM unless noted
  growth: 2.31% (active)
[3]; 10 µM unless noted
  growth: 30.1%
[4]; 10 µM unless noted
  growth: 40.2%
[5]; 10 µM unless noted
  growth: 16.7%
[6]; 10 µM unless noted
  growth: 25.6%
[7]; 10 µM unless noted
  growth: 5.45% (active)
[8]; 10 µM unless noted
  growth: 29.9%
[9]; 10 µM unless noted
  growth: 15.3%
[10]; 10 µM unless noted
  growth: 61.5%
